NPSR antagonist = antagonists of human neuropeptide S receptor cAMP signaling; CHO-NPSR cells, cAMP TR-FRET, antagonist mode; AID 1461; Potency, µM (highest dose often 38.3 µM), for the others: at the top dose activity change, negative = inhibition, usual class: inhibitors; 1% of 220,000 active; active means well fitted curve in the direction sought with a large enough effect; inconclusive means small, poorly fitted or top-dose-only effect, or another doubt; inactive means no such curve, though single readings can be large; an effect the other way counts as inactive or inconclusive; further: potency means the concentration at half of the fitted maximal effect; nearly all actives have a fitted effect of over 50% in size
IMPase cell inh = IMPase inhibition in cells; P97697; CHO-M1 cells, IP1 accumulation, HTRF TR-FRET ratio; inhibition (IP1 accumulation), % at 46.1 µM; 120,000 tested, under 10 active; active means well fitted curve in the direction sought with a large enough effect in the signal ratio, not every such curve was filed as active; inconclusive means small, poorly fitted or top-dose-only effect, or a change in a side signal; inactive means no such curve, though single readings can be large or run the other way; the % refers to the signal ratio;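 further: cells stimulated with carbachol in lithium chloride buffer; plate controls were DMSO basal wells for no effect and reference inhibitor wells for full effect; higher means more IMPase inhibition seen as more IP1 and lower FRET ratio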
Target sequence (P97697 whole entry, looked up): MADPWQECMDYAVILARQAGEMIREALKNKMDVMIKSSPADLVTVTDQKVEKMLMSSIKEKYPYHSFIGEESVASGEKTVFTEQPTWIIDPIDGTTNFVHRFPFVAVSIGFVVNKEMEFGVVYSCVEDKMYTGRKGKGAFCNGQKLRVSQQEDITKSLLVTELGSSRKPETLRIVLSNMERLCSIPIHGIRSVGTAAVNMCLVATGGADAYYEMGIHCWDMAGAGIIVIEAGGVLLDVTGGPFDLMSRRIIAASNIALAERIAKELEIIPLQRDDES
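Carbachol-driven Gq signalling in CHO-M1 cells (2000/well) generates IP1. Compounds that block IMPase raise IP1 and so reduce the FRET signal from Eu-anti-IP1 and d2-IP1 after a 10 min room-temperature lysis.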
HPGD inh = HPGD (human) dehydrogenase inhibition. P15428. purified HPGD, NADH fluorescence kinetic, PGE2 substrate. Potency, µM, for inactives: at the highest dose activity change, negative = inhibition, actives largely listed as inhibitors. 4.3% of 150,000 active. AID 894; further: potency means the concentration at half of the fitted maximal effect
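20 nM HPGD preincubated 15 min at room temperature with compound in 50 mM Tris-HCl pH 8, 0.01% Tween 20. Started with 1 mM NAD+ and 30 uM prostaglandin E2; NADH fluorescence (360/450 nm) read 5 times over 30-s intervals, last minus first.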
IMPase Li inh = IMPase inhibition in cells with lithium potentiation | CHO-M1 cells, IP1 TR-FRET (IP-One), carbachol + lithium | Potency, µM (highest dose often 59.4 µM), for the others: at the highest dose activity, negative = IMPase inhibition, usual class: inhibitors | 0.35% of 210,000 active; active means well fitted curve in the direction sought with a large enough effect; inconclusive means small, poorly fitted or top-dose-only effect, or another doubt; inactive means no such curve, though single readings can be large; an effect the other way counts as inactive or inconclusive;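 further: IP1 builds up when IMPase is blocked and the TR-FRET signal falls; potency means the concentration at half of the fitted maximal effect; plate controls were basal vehicle for no effect and high inhibitor control for full effect; nearly all actives have a fitted effect of over 50% in size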
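CHO cells stably expressing M1 receptor (2000/well) were cultured 16–30 h, then exposed to compounds with a small lithium addition for 30 min at 37C. IP1 was measured by TR-FRET competition; AC50 from Hill fits.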
PNC assembly inh = blocks assembly of the perinucleolar compartment | PC3M PTB-GFP, PNC prevalence imaging, 16 h; hits give low values | activity change (PNC), negative = inhibition, % at 10 µM | 3.1% of 140,000 active | AID 2417;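 active means readout at or below -70, meaning at least 70% loss of cells showing the perinucleolar compartment, a nuclear body marking cancer cells; inconclusive means readout between -30 and a set limit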;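 further: plate controls were DMSO wells for no effect and camptothecin positive control wells for full effect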
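Compounds are pinned in duplicate onto adhered PC3M cells stably expressing GFP-tagged PTB and incubated 16 h at 37 C. Cells are then fixed, nuclei stained with Hoechst, and PNC-positive cells counted.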
ALDH1A1 inh = blocks purified human ALDH1A1 activity; Purified ALDH1A1, NADH fluorescence, propionaldehyde substrate; AID 1030; Potency, µM (doses to about 75.3 µM), inactives show at the top dose activity, negative = inhibition, hits mostly inhibitors; P00352; 7.3% of 220,000 active;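 further: potency means the concentration at half of the fitted maximal effect; plate controls were no enzyme wells and a reference inhibitor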
Target sequence (P00352 whole entry, looked up): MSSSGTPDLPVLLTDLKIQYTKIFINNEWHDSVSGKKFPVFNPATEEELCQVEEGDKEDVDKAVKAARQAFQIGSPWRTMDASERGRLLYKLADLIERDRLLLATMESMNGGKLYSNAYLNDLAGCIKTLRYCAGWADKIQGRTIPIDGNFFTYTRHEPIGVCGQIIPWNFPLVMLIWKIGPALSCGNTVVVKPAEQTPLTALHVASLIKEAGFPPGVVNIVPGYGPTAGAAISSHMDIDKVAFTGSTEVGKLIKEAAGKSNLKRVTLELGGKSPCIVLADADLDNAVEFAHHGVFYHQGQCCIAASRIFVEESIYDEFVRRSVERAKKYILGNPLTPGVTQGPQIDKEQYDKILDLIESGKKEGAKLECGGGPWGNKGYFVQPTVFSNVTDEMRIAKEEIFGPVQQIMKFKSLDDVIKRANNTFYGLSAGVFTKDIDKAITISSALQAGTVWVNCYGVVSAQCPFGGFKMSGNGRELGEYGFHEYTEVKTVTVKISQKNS
The depositor's hits bear a star; ? = inconclusive; . = not tested or not shown; [ ] = another dose, or the depositor's remark. Shown are actives, neighbours in structure and some others; about 11% of the full set was active somewhere. Unless noted, the call rests on the fitted dose curve; in most records, active means well fitted inhibition curve with a large enough effect (not every such curve was filed as active); inconclusive means small, poorly fitted or top-dose-only effect, or another doubt; inactive means no such curve, though single readings can be large or run the other way. Unless noted, on the % scale 0 is the no-effect control and ±100 the full control effect.

SMILES	NPSR antagonist	IMPase cell inh	HPGD inh	IMPase Li inh	PNC assembly inh	ALDH1A1 inh
COc1ccc(-c2nc(=S)[nH][nH]2)cc1	-6.7%[46.1 µM]	?	12.6µM*	-8.5%[38.3 µM]	8.3	12.6µM*
CCN(CC)S(=O)(=O)c1ccc(C2=NOC3(C2)N(C)c2ccccc2C3(C)C)cc1 (centres undefined)	-9.3%	.	-17.1%	7.4%	-106.3*	?
NC1=NC(=O)C(CC(=O)c2ccc(Cl)cc2)S1 (centres undefined)	14.9%	1.5	-4.2%	-11.4%	6.4	0.8%
C/C(=N\NC(=O)C(c1ccccc1)c1ccccc1)c1ccccn1	-16.5%	.	-2.3%	0.2%	-80.6*	-2.8%
C#CCOCCOCCOCCNc1nc(N2CCN(C(=O)Cn3cc(CC(C)O)nn3)CC2)nc(N2CCN(C(=O)[C@H](C)n3cc(CCCN=C(N)N)nn3)CC2)n1 (some centres undefined)	18.3%	.	2.5%	-5.5%	?	2.0%
CCOC(=O)c1c(C)[nH]c(C(=O)/C(C#N)=C/c2ccc(OCC)cc2)c1C	5.8%	.	-16.3%	-0.3%	?	3.16µM*
CCC(=O)Nc1ccc(C(=O)N/N=C/c2ccccc2[N+](=O)[O-])cc1	-9.9%[46.1 µM]	4.6	-20.5%	11.2%[38.3 µM]	-19.2	28.2µM*
CN(c1ccccc1)c1ccc(/C=C(\CCC(=O)O)c2nc3ccccc3s2)cc1[N+](=O)[O-]	-35.7%	.	25.1µM*	4.2%	35.9	12.6µM*
C/C(Cl)=C\CSc1nnc2n(N)c(=O)c3ccccc3n12	-7.4%[46.1 µM]	-2.7	-18.4%	13.1%[38.3 µM]	-16.2	17.8µM*
COc1ccc([N+](=O)[O-])cc1NC(=O)C(C)OC(=O)/C=C/c1ccco1 (centres undefined)	-10.6%	.	28.2µM*	24.2%	71.7	?
Cc1ccc(-c2cc(C(=O)N/N=C/c3c(C)nn(-c4ccccc4)c3C)[nH]n2)cc1	18.5%[46.1 µM]	5.2[1.84 µM]	?	28.8%[38.3 µM]	-91.9*	1.8%
CCOC(=O)c1ccccc1OCc1cc(/C=N/NC(=O)c2ccncc2)ccc1OC	-2.4%	.	.	.	.	.
C[C@@H]1c2cccc(O)c2C(O)=C2C(=O)[C@@]3(O)C(O)=C(C(N)=O)C(=O)[C@@H](N(C)C)[C@@H]3[C@@H](O)[C@@H]21	.	-2.3[20.6 µM]	-3.7%	-15.5%	.	-1.9%[20.9 µM]
Cc1cc(/C=N/NC(=O)Cn2c3ccccc3c(=O)c3ccccc32)c(C)n1-c1ccc(Cl)cc1	-3.3%	9.7	?	-5.5%	-87.9*	?
COc1ccccc1-c1nc(S(=O)(=O)c2ccc(Cl)cc2)c(N(C)C)o1	-13.2%[46.1 µM]	2.9	-5.8%	4.2%[38.3 µM]	1.3	23.8µM*
C/C(=N/NC(=O)c1ccco1)c1cccc(NC(=O)c2ccc(C)s2)c1	-7.7%	.	-0.1%	-1.3%	?	-8.2%
c1ccc(CSc2ncn(-c3ccccc3)n2)cc1	-26.2%[46.1 µM]	0.1	17.8µM*	7.3%[38.3 µM]	5.9	2.0%
CC(SCC(=O)Nc1ccc(S(=O)(=O)N2CCCCC2)cc1)C(=O)O (centres undefined)	2.6%[7.67 µM]	2.9	-2.0%	-19.0%[38.3 µM]	-6.8	28.2µM*
O=c1oc2ccccc2c(NCc2cccc(F)c2)c1[N+](=O)[O-]	1.4%[46.1 µM]	15.4	20µM*	6.4%	201.7	25.1µM*
COc1cc2nc(N3CCN(C(=O)OCc4ccccc4)C(C(=O)NC(C)(C)C)C3)nc(N)c2cc1OC (centres undefined)	12.6µM*	.	?	16.2%	.	?
Cc1ccc(C)c(S(=O)(=O)NCc2ccc(C(=O)N3CCCCCC3)cc2)c1	-10.9%	.	7.08µM*	6.6%	?	-4.6%
O=C(NCc1cccnc1)/C(=C\c1ccc(-c2ccc(Br)cc2)o1)S(=O)(=O)c1ccccc1	-51.4%	-1.0	-15.8%	15.7%	?	3.55µM*
O=C1/C(=C/c2ccncc2)SC(=S)N1Cc1ccccc1	0.7%[7.67 µM]	.	.	.	.	.
O=C(Cn1nnc(-c2ccccc2F)n1)Nc1cccc2ncccc12	-21.0%[46.1 µM]	?	-5.4%	-31.3%[38.3 µM]	-81.8*	-2.1%
Cc1nc([N+](=O)[O-])c(Br)n1CC(=O)c1ccc(Cl)cc1	?	7.8	-9.5%	-6.0%[38.3 µM]	-14.2	-7.2%
SMILES	NPSR antagonist	IMPase cell inh	HPGD inh	IMPase Li inh	PNC assembly inh	ALDH1A1 inh
NCCC[C@@H](CC(=O)N[C@@H]1CCNC[C@H]1C(=O)N[C@H](CC(=O)N[C@@H](CCC(=O)O)CC(=O)O)Cc1c[nH]c2ccccc12)NC(=O)C[C@H](CO)NC(=O)[C@@H]1CNCC[C@H]1N	.	.	-4.5%	8.8%	.	?
COc1ccc(C(=O)Nc2ccc(-c3nnn(CC(=O)NCc4ccco4)n3)cc2)cc1	9.9%	.	.	.	.	.
c1ccc(-c2noc(CC3CCCCC3)n2)cc1	-20.7%	.	.	18.4%	.	-17.1%
Cc1cc(NC(=O)COC(=O)COc2cccc3c2OC(C)(C)C3)no1	-1.8%[46.1 µM]	-0.5	0.0%	-3.3%[38.3 µM]	-20.9	-1.2%
COCCn1c(NC(=S)NC(=O)C23CC4CC(CC(C4)C2)C3)cc(=O)[nH]c1=O	-20.8%	.	.	.	.	.
CSC1CCCCC1(O)CSc1nc2c(cc1C#N)CCCC2 (centres undefined)	?	6.3	7.94µM*	21.6%[38.3 µM]	?	7.94µM*
Cc1ccc(S(=O)(=O)N(C)C)cc1NC(=O)Nc1ccccc1	-7.7%	.	.	.	.	.
CN(C)S(=O)(=O)c1cccc(C(=O)Nc2ccccc2[N+](=O)[O-])c1	9.2%	.	39.8µM*	5.9%	-7.4	?
COC(=O)CCC(NC(=O)c1cc(-c2ccc3c(c2)OCCO3)oc1C)C(=O)OC (centres undefined)	-21.7%[46.1 µM]	3.5	-19.7%	-2.5%[38.3 µM]	-9.7	20µM*
CCOC(=O)C(C)Sc1ncnc2nc[nH]c12 (centres undefined)	11.3%	-1.8	-0.2%	2.1%	-8.5	-3.4%
CC(NC(=O)COc1ccccc1-c1ccccc1)c1ccccc1 (centres undefined)	-38.6%	.	-6.6%	10.5%	31.2	-2.5%
CC(C)CCNC(=O)CN(CC1CCCO1)C(=O)CCC(=O)Nc1nccs1 (centres undefined)	7.2%[46.1 µM]	3.8	-3.8%	-4.8%[38.3 µM]	15.5	5.2%
COc1cccc(-c2noc(CCC(=O)Nc3cccnc3)n2)c1	0.1%[46.1 µM]	2.2	-4.6%	29.4%[38.3 µM]	-17.8	3.3%
CCN(CC)c1ccc(C=C(c2nnnn2-c2ccccc2)c2nnnn2-c2ccccc2)cc1	-23.0%	-13.8	-18.5%	1.0%	-7.8	?
Nc1ccccc1Nc1cc(-c2ccccc2)[nH]n1	-13.3%	.	.	39.8%	.	?
O=C(CCc1ccc(S(=O)(=O)NCc2ccccc2)cc1)NCC1CCCO1 (centres undefined)	8.9%	.	-6.0%	-9.2%	-106.0*	-0.6%
O=S(=O)(Nc1cccc(Oc2cnccn2)c1)c1ccc(F)cc1	2.4%	.	.	7.6%	.	-4.6%
Cn1c(=O)c(=O)n(C)c2cc(S(=O)(=O)N3CCCC3C(=O)NCc3ccco3)ccc21 (centres undefined)	3.8%	.	.	.	.	.
C=CCSc1nnc(-c2ccccc2NC(C)=O)c(=O)[nH]1	14.6%[46.1 µM]	-4.9	-26.9%	0.7%	-14.2	0.3%
OCCN(Cc1ccccc1)Cc1cccc(F)c1	0.6%[46.1 µM]	10.2	-5.8%	4.3%[38.3 µM]	4.0	-9.3%
CC(C)C(=O)NC(=S)Nc1ccccc1C(=O)Nc1ccccc1	-6.7%[46.1 µM]	-2.9	-9.7%	-12.8%[38.3 µM]	93.7	-1.2%
